# System: Plasmodium falciparum NF54
# Test: growth inhibition relative to untreated control; higher = more inhibition
# Settings: 72 h
# Outline: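 P. falciparum NF54 ring stages (1% hematocrit, 1% parasitemia, 100 μL/well in 96-well half-area dark plates) were exposed for 72 h at 37 °C to single 5 μM or 1 μM doses of Pathogen Box compounds. The medium was minimal RPMI or minimal RPMI plus chorismate end-products (2.2 μM folate, 7.3 μM pABA, 7.3 μM pHBA, 111 μM tyrosine, 90 μM phenylalanine, tryptophan). Growth inhibition was read by SYBR Green, normalised to untreated controls, with uninfected erythrocytes as background.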
# [1] = 1 µM, MM + chorismate end-products (CM screening medium)
# [2] = 5 µM, MM + chorismate end-products (CM screening medium)
SMILES,growth inhibition [1],"growth inhibition (1 µM, minimal medium (MM))",growth inhibition [2],"growth inhibition (5 µM, minimal medium (MM))"
COc1cccc2c(C)nc(N=C(N)N)nc12,70.2%,71.3%,92.4%,89.2%
O=C(NCc1ccoc1)N1CCN(Cc2ccc3c(c2)OCO3)CC1,< 0%,6.98%,< 0%,< 0%
CNC(=O)CNc1nc(-c2ccccn2)nc2scc(-c3ccccc3)c12,8.9%,9.62%,61.2%,37.3%
O=C(Nc1ccc(C(F)(F)F)c(C(F)(F)F)c1)c1cc(Cl)ccc1O,93.1%,95%,> 100%,92.5%
O=C(Nc1ccc(N2CCNCC2)cc1)c1ccn2ncc(-c3cccc(Cl)c3)c2n1,> 100%,> 100%,> 100%,99.8%
CCc1nc2ccccc2n1CC(O)COc1cc(C)ccc1Cl (centres undefined),31.1%,36.8%,98.5%,61%
CS(=O)(=O)c1ccc(C(=O)N(CC2CCCO2)c2nc3ccccc3s2)cc1[N+](=O)[O-] (centres undefined),< 0%,31.2%,72.3%,55.5%
COc1cc(-c2cc(-c3ccc(S(C)(=O)=O)cc3)cnc2N)ccc1O,> 100%,> 100%,96.8%,96%
CC(C)=CCC/C(C)=C/CNCCNC1C2CC3CC(C2)CC1C3 (centres undefined),88.5%,92.6%,> 100%,91.3%
CCCCOC(=O)Nc1cc2nc(C3CCCCC3)[nH]c2cc1N1CCCC1,11.2%,15.4%,85.8%,5.52%
FC(F)(F)c1ccc(N(c2cccnc2)C2CCN(c3ccc(C(F)(F)F)cn3)CC2)cc1,60.2%,38.4%,93.8%,90.5%
CNC(=O)c1cc(S(=O)(=O)N2CCN(c3ccccn3)CC2)cs1,98.3%,96.6%,90.2%,90.9%
CCCCCCCCCCCCCCCCOP(=O)([O-])OCC[N+](C)(C)C,35.9%,19%,3.26%,8.75%
CCN(CC)CCCN1CCN(C(=O)c2cccc(-c3noc(C(F)(F)F)n3)c2)CC1,86.3%,84.9%,95.3%,87%
Nc1ncnc2c1ncn2[C@@H]1O[C@H](COS(=O)(=O)NC(=O)c2ccccc2O)[C@@H](O)[C@H]1O,32.6%,< 0%,< 0%,< 0%
Nc1ncnc2c1c(Cc1cccc3ccccc13)nn2CC1CCNCC1,18.3%,59.9%,19.1%,< 0%
O=C(Nc1c(O)cccc1-c1nc2c(C(=O)O)cccc2o1)c1cc(-c2ccccc2)on1,> 100%,< 0%,< 0%,< 0%
CNc1nnc(Sc2cnn(-c3ccccc3)c(=O)c2Cl)s1,27%,16.6%,79.8%,62.1%

SMILES,growth inhibition [1],"growth inhibition (1 µM, minimal medium (MM))",growth inhibition [2],"growth inhibition (5 µM, minimal medium (MM))"
COc1ccc(C2=NN(C3CCCCCC3)C(=O)C2(C)C)cc1OCCCCOc1ccc(-c2nn[nH]n2)cc1,36.5%,34.6%,47.2%,46.8%
O=C(N[C@H](Cc1ccccc1)C(=O)Nc1ccccc1N1CCOCC1)c1cccs1,6.47%,2.12%,47.7%,27.5%
CCOc1ccc(-c2nc(CNCCc3ccc(F)cc3)cs2)cc1,2.22%,38.5%,28.1%,27.2%
COC(=O)Nc1nc2cc(C(=O)c3ccccc3)ccc2[nH]1,12%,< 0%,5.63%,< 0%
COc1ccccc1C(C)NCC(=O)Nc1cc(C(F)(F)F)ccc1Cl (centres undefined),86.1%,85.5%,88.6%,88%
OCc1ccc(-c2cncc(Nc3cccc(Cl)c3)c2)cc1,78.7%,> 100%,83.2%,85%
CC(=O)Oc1ccccc1C(=O)Nc1ncc([N+](=O)[O-])s1,< 0%,4.44%,12%,< 0%
COc1nc2ccc(Br)cc2cc1[C@@H](c1ccccc1)[C@@](O)(CCN(C)C)c1cccc2ccccc12,73.2%,77.4%,99.4%,88.2%
CC1(C)Cc2c(c(N3CCOCC3)nc3snc(Br)c23)CO1,79.2%,74.4%,53.9%,19.1%
Nc1nccc2ccc(Oc3ccncc3)cc12,73.9%,64%,68.2%,60.1%
CNc1cc(C)nc(C2CN(C(=O)c3n[nH]c4ccccc34)CCO2)c1 (centres undefined),16.4%,10.7%,41.7%,21.7%
CCN(CC)C(=O)N1CCN(C)CC1,31.7%,2.45%,< 0%,< 0%
CC[C@@H]([C@H](C)O)n1ncn(-c2ccc(N3CCN(c4ccc(OC[C@@H]5CO[C@@](Cn6cncn6)(c6ccc(F)cc6F)C5)cc4)CC3)cc2)c1=O,45.5%,50.3%,88.9%,83.4%
Cc1cc(C)c2cc(C(=O)NC3CCCCCCC3)[nH]c2c1,34.2%,0.728%,55.4%,< 0%
Nc1nc2cc(-c3cncc(Oc4ccc(F)cc4)c3)ccc2[nH]1,76.1%,67.8%,94.9%,95.6%
CN1CCN(c2nccc3[nH]c(-c4cccc(F)c4)cc23)CC1,< 0%,58.4%,99%,90%
N=C(N)Nc1ccc(-c2ccc(-c3ccc(NC(=N)N)cc3Cl)o2)c(Cl)c1,96.9%,95.5%,95.7%,95.3%
CNC(=O)C1Cc2c([nH]c3cc(Cl)ccc23)C2(CCN(CCc3ccccc3)CC2)N1 (centres undefined),87%,> 100%,92.8%,94.4%
